Assay outcomes deposited in PubChem by several laboratories.
Hits are enriched below; roughly 22% of the tested compounds scored in any of these assays.
CYP2C19 act – human CYP2C19 activators, primary screen, biochemical, luminescence. Cytochrome P450 2C19 (Homo sapiens), P33261. recombinant CYP2C19, luciferin-H EGE luminescence; active compounds read high; 0 = fully inhibited enzyme, 1 = untreated enzyme. activation factor at 5 µM. 96,000 tested, under 10 active. AID 1025, 2008;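 active = activation factor of at least 2 at 5 µM in the primary screen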;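 also: 0 = wells with 2.5 mM tranylcypromine and 1 = vehicle-only wells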
Target sequence (P33261 whole entry, looked up): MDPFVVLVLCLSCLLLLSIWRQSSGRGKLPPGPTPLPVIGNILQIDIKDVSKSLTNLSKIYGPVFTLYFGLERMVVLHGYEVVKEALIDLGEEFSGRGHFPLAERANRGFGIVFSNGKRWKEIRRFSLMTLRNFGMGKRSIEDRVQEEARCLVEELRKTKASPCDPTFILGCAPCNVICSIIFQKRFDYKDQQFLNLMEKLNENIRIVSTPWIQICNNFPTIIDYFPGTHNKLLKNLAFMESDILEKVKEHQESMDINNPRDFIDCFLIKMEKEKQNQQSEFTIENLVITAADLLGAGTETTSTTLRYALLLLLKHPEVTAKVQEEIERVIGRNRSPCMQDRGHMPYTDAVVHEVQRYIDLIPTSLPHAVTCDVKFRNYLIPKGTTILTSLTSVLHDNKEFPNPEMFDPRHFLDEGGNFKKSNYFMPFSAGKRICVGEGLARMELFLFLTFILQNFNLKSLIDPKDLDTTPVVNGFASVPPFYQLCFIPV
CYP2C9 inhib – blockers of cytochrome P450 2C9 activity – biochemical, luminescence, ADME assay, primary screen. P11712. CYP2C9 Supersomes, luciferin-H conversion. inhibition, % at 5 µM. hit rate 20% among 96,000;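 active = blocking of liver enzyme CYP2C9 beyond about 50% at 5 µM, limit read from the data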
CYP2C9 act – human CYP2C9 activators, primary screen, biochemical, luminescence. Cytochrome P450 2C9 (Homo sapiens), P11712. recombinant CYP2C9, luciferin-H conversion; active compounds read high; factor 1 = untreated enzyme, 0 = blocked. activation factor at 5 µM. hit rate 1.4% among 96,000. AID 1024, 2008;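 active = activation factor of 2 or more for CYP2C9 at a 5 µM dose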;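 also: 0 = sulfaphenazole-blocked wells and 1 = vehicle-only wells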
CYP2C19 inh – blockers of cytochrome P450 2C19 activity – biochemical, luminescence, ADME assay, primary screen; P33261; CYP2C19 Supersomes, luciferin-H EGE luminescence, 30 min; inhibition, % at 5 µM; hit rate 21% among 96,000;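 active = CYP2C19 inhibition above a set limit at 5 µM in the primary screen, cut at about 50% in these data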;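 also: plate controls were negative control wells for no effect and 2.5 mM tranylcypromine positive control for full effect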
Measles CPE – compounds protecting cells from measles virus cytopathic effect, primary screen, measles RdRp inhibitor project, single point, MLSMR library, absorbance. protection (pct of control), % at 4 µM. hit rate 1.5% among 140,000. AID 841, 2007. Measles virus-infected cells, CPE protection; in the data active = protection mostly above about 24%, no sharp cut-off; inactive = mostly below about 26%
Active calls of the source: *; . = no result given.

SMILES | CYP2C19 act | CYP2C9 inhib | CYP2C9 act | CYP2C19 inh | Measles CPE
COc1ccc(C2CC(C(F)(F)F)n3ncc(C(=O)NCc4cccnc4)c3N2)cc1OC (stereo not drawn) | 0.8 | 52* | 0.5 | 20 | 6
Cc1cc(C)c(S(=O)(=O)N2CCN(CCO)CC2)c(C)c1 | 0.6 | -129 | 2.3* | 43 | 15
O=C(CN(C(=O)CSc1nc2ccccc2o1)c1cccc(F)c1)NC1CCCCC1 | 0.3 | 63* | 0.4 | 74* | 1
O=C(Nc1cccc(C(=O)N2CCN(Cc3ccccc3)CC2)c1)c1ccccc1 | 0.2 | -2 | 1 | 83* | 10
CC(Oc1ccc(Cl)cc1Cl)C(=O)OCn1nnc2ccccc2c1=O (stereo not drawn) | 1 | 10 | 0.9 | -2 | 10
COC(=O)c1ccc(OCc2nc(N)nc(N3CCOCC3)n2)cc1 | 1 | 10 | 0.9 | 1 | 10
CCn1c(-c2cc(-c3cccc(OC)c3)nc3ccccc23)n[nH]c1=S | 1.1 | 91* | 0.1 | -11 | 3
Cc1cc(-c2c(C)[nH]n(-c3ccc(Cl)cc3)c2=O)n(-c2ccc(Cl)cc2)n1 | 0.9 | 60* | 0.4 | 8 | 3
c1cncc(-c2nc(Oc3ccc(-c4nnco4)cc3)c3c4c(sc3n2)CCCC4)c1 | 0.1 | 98* | 0 | 93* | .
O=C(Nc1sc2c(c1-c1nc3ccccc3[nH]1)CCCC2)C1CCCC1 | 1.1 | 13 | 0.9 | -10 | 9
Cc1cc(C(=O)OCc2nnc(-c3ccccc3)o2)c(C)n1-c1ccccc1 | 0.5 | 64* | 0.4 | 46 | 30
COc1cccc(NC(=O)Cc2nnc(SCC(=O)NC(C)c3ccccc3)n2C)c1 (stereo not drawn) | 1 | 2 | 1 | 2 | 5
CCOc1cc(CNc2ccc(N3CCCCC3)cc2)cc(Br)c1OCC(=O)NC(C)(C)C | . | . | . | . | 5
CCCNS(=O)(=O)c1ccc(OCC(=O)OC)cc1 | 0.5 | 56* | 0.4 | 53* | 39*
Cc1nc(SCC(C)C)[nH]c(=O)c1Cc1ccccc1 | 0.4 | -7 | 1.1 | 59* | 6
N#Cc1nc(-c2ccco2)oc1N1CCC(C(N)=O)CC1 | 0.9 | -2 | 1 | 8 | 34
CC(C)c1nc(NCc2ccccc2)c(C#N)c2c1CCCC2 | 1.1 | 36 | 0.6 | -8 | 2
CCn1c(=O)n(CC(=O)Nc2cc(OC)ccc2OC)c(=O)c2ccccc21 | 0.8 | 28 | 0.7 | 22 | 5
CCc1ccc(C2=C/C(=C/c3cccnc3)C(=O)O2)cc1 | . | . | . | . | 25
Cc1nc2ncnn2c(C)c1Cc1ccccc1Cl | 0.1 | 4 | 1 | 87* | 20
CCNc1nc(NC(C)C)nc(Oc2ccc(/C=N/O)cc2)n1 | 0.9 | 69* | 0.3 | 5 | 26
CC(=O)Nc1ccc(OCC(O)CN2CCCCC2C)cc1 (stereo not drawn) | . | . | . | . | 4
COc1ccccc1NC(=O)N1CCCC1C(=O)Nc1nnc(C(C)C)s1 (stereo not drawn) | 1 | 18 | 0.8 | 2 | 4
COC(=O)c1ccc(Cc2ccc(C(=O)OC)o2)o1 | 0.8 | 6 | 0.9 | 20 | 5
OC1(Cc2ccn[nH]2)CCCCC1 | 1 | 3 | 1 | 1 | 6
SMILES | CYP2C19 act | CYP2C9 inhib | CYP2C9 act | CYP2C19 inh | Measles CPE
O=S(=O)(NC1CC1)c1ccc(S(=O)(=O)N(Cc2ccccn2)C2CCCC2)cc1 | 0.4 | 71* | 0.3 | 62* | 5
COCCOc1cc(NC(=O)c2sccc2Oc2ccc([N+](=O)[O-])cc2F)c(Cl)cc1Cl | 0.8 | 59* | 0.4 | 19 | 29
COc1cccc(-c2nc(Oc3cc(C)cc(C)c3)c3ccccc3n2)c1O | . | . | . | . | 3
Cc1cccc(C)c1Nc1nnc(SCC(=O)NCc2cccs2)s1 | . | . | . | . | 13
CC1CC2(C)Oc3ccccc3C3OCC1(CO)C(C)C32 (stereo not drawn) | 0.8 | -21 | 1.2 | 18 | 8
CC(C)C(=O)NC(NC(=S)Nc1cccc2cccnc12)C(Cl)(Cl)Cl (stereo not drawn) | 0.5 | 84* | 0.2 | 46 | 4
Cc1cc(C)n(-c2nc3sc4c(c3c3nnc(SCC(N)=O)n23)CC(C)(C)OC4)n1 | . | . | . | . | 15
COc1cc(/C=C/C(=O)NCc2cccnc2)cc(OC)c1OC | 0.9 | -1 | 1 | 14 | 0
CCN(CCCNC(=O)CN1C(=O)COc2ccccc21)c1cccc(C)c1 | 0.2 | 67* | 0.3 | 82* | 3
COC(C(=O)NC1CC1)c1ccccc1 (stereo not drawn) | . | . | . | . | 5
O=C(C1CCN(S(=O)(=O)c2cccc3nsnc23)CC1)N1CCc2ccccc21 | 0.5 | 44 | 0.6 | 51* | 4
Cc1cc(C)n(-c2ccc(C(=O)N3CCc4ccccc43)cc2)n1 | 0.6 | -103 | 2* | 41 | 7
CCCn1c2ccccc2c2nnc(SCC(=O)OCC)nc21 | 0.3 | 24 | 0.8 | 66* | 12
O=C(Oc1ccc2ccccc2c1)c1ccccc1 | 1 | 14 | 0.9 | -3 | 7
Cc1ccc2c(CC(=O)OCC(=O)Nc3ccc(Cl)cn3)coc2c1 | . | . | . | . | 3
O=C(O)c1nccnc1C(=O)N1CCN(c2ccccc2)CC1 | . | . | . | . | 4
O=C(CN1CCN(c2ccccn2)CC1)Nc1ccc(Cl)c(C(F)(F)F)c1 | 1 | 5 | 0.9 | 4 | 18
Cc1cccc(NC(=O)C2CCN(S(=O)(=O)c3cccc4nsnc34)CC2)n1 | 0.6 | 4 | 1 | 41 | 1
O=C(NCc1ccco1)Nc1ccc(Br)cc1 | 0.4 | 64* | 0.4 | 64* | 13
Cc1ccccc1-n1c(SCC(=O)N2CCN(c3ccccc3)CC2)nnc1-c1ccncc1 | 0.2 | 76* | 0.2 | 84* | 5
CCOC(=O)Cn1c(C)cc(=O)c2ccccc21 | 1 | -4 | 1 | 4 | 10
O=C(CN1C(=O)NC2(CCCc3ccccc32)C1=O)N1CCc2ccccc2C1 (stereo not drawn) | 0.5 | 59* | 0.4 | 54* | 14
O=C(c1c(F)c(F)c(F)c(F)c1F)N(Cc1ccccc1)Cc1ccccc1 | 0.9 | 34 | 0.7 | 14 | 10
CSc1ccc(Cc2ccc(Cl)cc2Cl)nn1 | 0.6 | 30 | 0.7 | 40 | 9
Cc1cccc(NC(=O)CSc2ccc(-c3ccco3)nn2)c1 | . | . | . | . | 0
SMILES | CYP2C19 act | CYP2C9 inhib | CYP2C9 act | CYP2C19 inh | Measles CPE
CCOC(=O)N1CCN(C(=O)CC(=O)Nc2ccc3nc4n(c(=O)c3c2)CCCCC4)CC1 | 0.9 | 69* | 0.3 | 14 | 9
N#CC(c1ccc(Cl)nn1)c1ccc(Cl)cc1Cl (stereo not drawn) | 0 | 39 | 0.6 | 96* | 9
CCCCNC(=O)c1ccc(CS(=O)(=O)c2cccc(C(F)(F)F)c2)o1 | 0.3 | -30 | 1.3 | 71* | .
CCCn1c(SCC(=O)Nc2cc(S(=O)(=O)N3CCOCC3)ccc2Cl)n[nH]c1=O | . | . | . | . | 9
O=C(NC1=NCCS1)NC12CC3CC(CC(C3)C1)C2 | 0.8 | 15 | 0.8 | 19 | 4
COC(=O)c1c(C)[nH]c(C)c1-c1ccccc1 | 0.4 | 27 | 0.7 | 60* | 14
